Data as given in PubChem BioAssay (NCATS).
Results filed as inconclusive are left out. Active and inactive are the calls of the source. Unless noted, calls follow the shape of the dose curve; as a rule, active = well fitted curve in the direction sought with a large enough effect; inconclusive = small, poorly fitted or top-dose-only effect, or another doubt; inactive = no such curve, though single readings can be large; an effect the other way counts as inactive or inconclusive.

Key:
[1] = AP1 Signaling Pathway (AID 357; active = well fitted curve in either direction with a large enough effect, not every such curve was filed as active; also: % is scaled to controls: 0 for no effect and ±100 for the full control effect); conditions: ME-180 AP-1-bla reporter, EGF-induced, beta-lactamase ratio, 5 h; at 38 µM (top of the series)
In short: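 ME-180 cells with beta-lactamase reporter under AP-1 response element, stimulated with EC50 EGF; compounds tested in titration series, 5 h at 37 °C. CCF4 substrate added 2.5 h at room temperature; 460/530 nm emission ratio gave %activity and AC50.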

[2] = molecular target: Cytochrome P450 1A2 (Homo sapiens) (UniProt P05177); test: p450-cyp1a2 (AID 410; calls by dose curve;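 also: -100% = full effect of reference inhibitor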)
In short: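 20nM CYP1A2, 100uM Luciferin-ME (=Km), 100mM KPO4; cpd 10 min RT; +NADPH regen, 60 min RT; stop/detect 20 min; luminescence. Normalized to furafylline 57 uM = full inhibition.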

[3] = NFAT Signaling Pathway (AID 444; active = well fitted curve in either direction with a large enough effect, not every such curve was filed as active;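 also: carbachol stimulus at about its EC50 of 1 µM final; % is scaled to controls: 0 for no effect and ±100 for the full control effect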); conditions: Jurkat NFAT-bla M1, carbachol, beta-lactamase ratio, 5 h; at 38 µM (top of the series)
In short: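 Jurkat cells carrying an NFAT-driven β-lactamase reporter and co-transfected muscarinic M1 receptor were treated with compound plus carbachol (1 uM final, an EC50 level) for 5 h at 37 °C. CCF4 loading followed for 1 h at RT; 460/530 nm ratio gave %activity.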

[4] = molecular target: Glucocorticoid receptor (Homo sapiens) (UniProt P04150); test: GR-GFP Redistribution (AID 450;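 active = compounds whose dose series gives a full or clear partial fitted curve of increased nuclear translocation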; also: potency is read from the fitted curve at half-maximal effect); conditions: U2OS GR-GFP nuclear translocation, laser cytometry, 2 h
[5] = molecular target: Glucocorticoid receptor (Homo sapiens) (UniProt P04150); test: GR-EFC Redistribution (AID 451; calls by dose curve; also: potency is read from the fitted curve at half-maximal effect); conditions: CHO-K1 GR-EFC translocation, beta-gal luminescence, 2 h
In short: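 CHO-K1 cells stably expressing nuclear-localized β-gal enzyme acceptor and GR fused C-terminally to the enzyme donor fragment; ligand-driven nuclear translocation restores β-gal by complementation. Compounds titrated up to 46 uM final, 2 h at 37 °C; luminescence read.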

[6] = molecular target: Mitogen-activated protein kinase 10 (Mus musculus) (UniProt Q61831); test: JNK3 AlphaScreen Assay (AID 530; active = well fitted curve in either direction with a large enough effect, not every such curve was filed as active;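 also: kinase came from lysate of stimulated human HepG2 cells; signal reports phosphorylation of biotinylated GST-cJun 1-79 at Ser73 with 10 µM ATP; % is scaled to controls: 0 for no effect and ±100 for the full control effect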)
In short: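 Biotinylated GST-cJun(1-79) served as substrate for JNK3 in HepG2 lysates stimulated with IL-1beta and TNF-alpha. ATP was 10 uM final, pH 7.6. Ser73 phosphorylation was quantified by AlphaScreen (680 nm excitation).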

[7] = molecular target: 3',5'-cyclic-AMP phosphodiesterase 4B (Homo sapiens) (UniProt Q07343); test: qHTS Assay for Inhibitors of PDE-IV (AID 607; active = well fitted activation curve with a large enough effect in the main read-out, with a control signal flat, not every such curve was filed as active; also: % of control where 0% means no effect)
In short: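 Live HEK293 cells with a modified cyclic nucleotide-gated (CNG) channel report intracellular cAMP via membrane-potential dye fluorescence (ex 535/em 590 nm). Endogenous PDE-IV was targeted. Compounds were tested at up to 22.9 uM final; RO 20-1724 100 uM served as control.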

[8] = molecular target: Guanine nucleotide-binding protein G(i) subunit alpha-1 (Homo sapiens) (UniProt P63096); test: qHTS Assay for Inhibitors of RGS12 GoLoco Motif Activity (Green Fluorophore) (AID 879);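 also: 0% = labeled peptide with Gαi1 and full inhibition = labeled peptide alone without protein; negative values mean loss of peptide binding seen as reduced polarization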
In short: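 A drop in FITC polarization marked displacement of the FITC-tagged RGS12 GoLoco peptide (10 nM) from Gαi1 (50 nM). Compounds were incubated 10 min at room temperature in Tris pH 7.5 buffer containing 150 mM NaCl, 0.1 mM GDP and 0.05% NP40; unlabeled peptide titration served as control.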

[9] = qHTS Assay for Identification of Small Molecule Agonists for Thrombopoietin (TPO) Signaling Pathway (AID 917); also: % is scaled to controls: 0 for no effect and ±100 for the full control effect
In short: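 Luciferase reporter (Glycoprotein IIb promoter) in IL-3-deprived Ba/F3 cells carrying human TPO receptor; compounds co-added with 26 pM TPO, incubated 24 h, 37 C. Steadylite luminescence measured after 10 min.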

[10] = molecular target: Muscarinic acetylcholine receptor M1 (Rattus norvegicus) (UniProt P08482); test: qHTS Assay for Antagonists of Acetylcholine Muscarinic M1 Receptor: Measurement of IP-One Response (AID 944); also: nearly all actives have a fitted effect of over 75% in size
In short: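 Read-out: HTRF competition between d2-IP1 and Eu-cryptate anti-IP1 antibody, emission 620 and 665 nm. Stimulus was carbachol, EC80 (200 nM), for 30 min in M1-CHO cells (rat receptor), after 10 min compound pre-treatment.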

[11] = molecular target: Pyruvate kinase (Leishmania mexicana) (UniProt Q27686); test: qHTS Validation Assay for Inhibitors of Leishmania Mexicana Pyruvate Kinase (AID 945);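 also: 0% = DMSO only neutral control wells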
In short: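 Eight-point qHTS titrations in triplicate, data normalized to DMSO neutral control. Reaction: 0.2 nM LmPYK E451W mutant, 0.5 mM PEP, 0.1 mM ADP, 7 mM MgCl2, pH 7.2, one hour at room temperature; luminescent ATP detection.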

[12] = molecular target: Pyruvate kinase PKM (Homo sapiens) (UniProt P14618); test: qHTS Assay for Activators of Human Muscle Pyruvate Kinase (AID 954; active = well fitted curve in the direction sought with a large enough effect, not every such curve was filed as active;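 also: 0% = uninhibited enzyme and -100% = no enzyme or full thiadiazolimine inhibition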)
In short: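 Screening used highly purified human pyruvate kinase M2 under submaximal activity, with PEP at its Km and ADP below Km. After an hour at room temperature, ATP was read by luciferase luminescence.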

[13] = molecular target: Alpha-galactosidase A (Homo sapiens) (UniProt P06280); test: Counterscreen for Glucocerebrosidase Inhibitors: qHTS Assay for Human alpha-Galactosidase at pH 4.5 (AID 992); also: 0% is about no effect
In short: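 Each compound is preincubated briefly with 2 nM enzyme before substrate addition (80 uM); plates then sit 20 min at ambient temperature, are quenched with 1M NaOH/1M glycine, and read fluorometrically.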

[14] = molecular target: alpha-glucosidase (Oryza sativa, rice) (UniProt Q653V4); test: Counterscreen for Glucocerebrosidase Inhibitors: qHTS Assay for Rice alpha-Glucosidase at pH 5.0 (AID 997);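 also: 0% = full activity with enzyme and -100% = basal without enzyme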
In short: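 Endpoint fluorogenic assay at pH 5.0: compounds (0.7 nM to 77 uM) titrated against 4 nM rice enzyme and 400 uM 4-MU-alpha-glucoside for 20 min at room temperature; NaOH/glycine stop, read ex 365/em 440 nm, Hill-fitted AC50.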

[15] = Cytometric Cell-Based qHTS for Inhibitors of the mTORC1 Signaling Pathway in MEF (Tsc2-/-, p53-/-) Cells (AID 2660);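 also: Tsc2 and p53 null MEFs carrying empty vector with compound for 24 h; percent of cells above a phospho-rpS6 to PI ratio cutoff in each well; plate controls were DMSO for no effect and rapamycin for full effect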
In short: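 Percent of cells positive for normalized phospho-S6 staining is reported, with the cutoff set from rapamycin (7.5 nM) versus DMSO wells. Tsc2-/-, p53-/- MEFs received compound for 24 hrs.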

[16] = High Content Imaging Cell-Based qHTS for Inhibitors of the mTORC1 Signaling Pathway in MEF (Tsc2-/-, p53-/-) Cells (AID 2666); conditions: at 38.3 µM (top of the series);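 also: percent of cells scored positive for phospho-rpS6 Ser235/236 immunostaining by imaging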
In short: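 Inhibition of rpS6 phosphorylation is measured by immunofluorescence imaging in empty-vector Tsc2-/-, p53-/- mouse embryonic fibroblasts after 24 hrs compound exposure at 37 degree Celsius. Results are reported as % positive cells per well.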

[17] = High Content Imaging Cell-Based qHTS for Inhibitors of the mTORC1 Signaling Pathway in MEF Cells (AID 2667);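 also: Tsc2-/- p53-/- MEFs stably re-expressing wild-type Tsc2 exposed 24 h; plate controls were DMSO wells for no effect and rapamycin control wells for full effect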
In short: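 Fixed-cell imaging of phospho-S6 (Ser235/236, Alexa-488) after 24 hrs of compound treatment at 37 degree Celsius. Signal was normalized to Hoechst, and thresholds from the highest and lowest wells split cells into % active versus % non-active.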

[18] = Cytometry Cell-Based qHTS for Inhibitors of the mTORC1 Signaling Pathway in MEF cells (AID 2668);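 also: Tsc2-/- p53-/- mouse embryonic fibroblasts stably re-expressing wild-type Tsc2; percent cells positive for phospho-rpS6 Ser235/236 relative to propidium iodide stain; plate controls were DMSO wells for no effect and 7.5 nM rapamycin control wells for full effect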
In short: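 Phospho-rpS6 (Ser235/236) immunofluorescence over PI signal, scored as % positive cells using thresholds from 7.5 nM rapamycin and DMSO wells, after 24 h compound exposure of WT-Tsc2-rescued Tsc2-/-, p53-/- MEFs. PI cell count recorded for viability.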

[19] = molecular target: DNA polymerase III PolC-type (Bacillus subtilis (strain 168)) (UniProt P13267); test: qHTS Validation Assay for the Inhibitors of DNA Replication in Gram-Positive Bacteria (AID 485295);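 also: reconstituted holoenzyme with PolC plus beta clamp SSB and primase; PicoGreen fluorescence of double-stranded DNA made on primed circular M13 template; 0% = DMSO wells and -100% = EDTA-quenched background wells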
In short: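 Double-stranded DNA product detected by PicoGreen fluorescence after EDTA quench. Compound incubated with B. subtilis holoenzyme (PolC, beta subunit, SSB, primase) before substrate addition; primed replication of M13Gori with dNTPs and NTPs at room temperature; DMSO defines 0% inhibition.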

[20] = molecular target: Tumor susceptibility gene 101 protein (Homo sapiens) (UniProt Q99816); test: qHTS Validation Assay for Iinhibitors of HIV-1 Budding by Blocking the Interaction of PTAP/TSG101 (AID 485342; calls by dose curve; also: 0% is about no effect)
In short: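 Fluorescence polarization of 50 nM FITC-PTAP peptide bound to 10 uM Tsg101 binding domain was read after 20 min room-temperature incubation with compounds, in 10 mM HEPES pH 7.5, 0.15 M NaCl, 0.01% Tween 20.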

[21] = qHTS Validation Assay to Find Inhibitors of Chronic Active B-Cell Receptor Signaling (AID 485345; active = well fitted curve in the direction sought with a large enough effect in the main read-out, with a control signal flat, not every such curve was filed as active;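 also: 0% = untreated basal cells and 100% = 10 µM MG-132 proteasome inhibitor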)
In short: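 TMD8 ABC-DLBCL cells with dox-inducible green luciferase–IκBα fusion and red native luciferase; compounds 46 uM–3 nM, 4 h at 37C with doxycycline in 0.5% FBS IMDM. Green/red ratio normalized to basal and 10 uM MG-132.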

[22] = molecular target: Beta-2 adrenergic receptor (Homo sapiens) (UniProt P07550); test: qHTS validation assay of beta-arrestin-biased ligands of beta2-adrenergic receptor (AID 485366); also: 0% is about no effect
In short: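 Screening used a titration range of up to 46 microM in a beta-arrestin recruitment Tango luciferase assay. Cells in 1% FBS medium were treated 18 hr at 37 degrees C, and luminescence was normalized to %Activity.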

[23] = molecular target: Thioredoxin reductase 1, cytoplasmic (Rattus norvegicus) (UniProt O89049); test: qHTS Assay for Substrates of Mammalian Selenoprotein Thioredoxin Reductase 1 (TrxR1) (AID 488772);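 also: 0% is about no effect; a drop in NADPH fluorescence below the no-compound background marks a TrxR1 substrate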
In short: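 In this dual-purpose format, potential substrates are identified from the first fluorescence read after selenite addition, not from the 8-minute delta. Rat enzyme is preincubated with NADPH and then with compound at ~22 deg C.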

[24] = molecular target: Chromobox protein homolog 1 (Homo sapiens) (UniProt P83916); test: qHTS Validation Assay for Inhibitors of HP1-beta Chromodomain Interactions with Methylated Histone Tails (AID 488953);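 also: loss of AlphaScreen luminescence from HP1-beta binding biotinylated H3K9me3 peptide; % is scaled to controls: 0 for no effect and ±100 for the full control effect; nearly all actives have a fitted effect of over 50% in size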
In short: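 AlphaScreen proximity readout: streptavidin donor and Ni-chelate acceptor beads, 10 ug/mL final, 30 min dark, RT. Complex of 50 nM HP1-beta and 50 nM b-H3(1-18)K9me3 formed 30 min, then compound-treated 30 min; PBS pH 7.4/0.01% Tween-20.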

[25] = molecular target: Methanococcus maripaludis chaperonin (MmCpn) (UniProt Q6LX38); test: High-Throughput Screening for Modulators of Cytosolic Chaperonin Activity: MmCpn Primary Screen (AID 488978);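 also: 50 nM MmCpn enzyme hydrolysing 30 µM ATP at 37 °C; 0% is about no effect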
In short: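 ATPase activity of 50 nM MmCpn was assayed with 30 uM ATP, 10 minutes at 37C, after a 5 min compound preincubation at room temperature. ADP production was read as HTRF emission at 590 and 665 nm.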

[26] = molecular target: D(1A) dopamine receptor (Homo sapiens) (UniProt P21728); test: HTS Assay for Allosteric Agonists of the Human D1 Dopamine Receptor: Primary Screen for Agonists (AID 488981); also: 0% is about no effect
In short: (§1)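 Tetracycline-induced HEK293 T-REx cells force-coupled to calcium signalling were incubated overnight at 30 C and dye-loaded at room temperature. Calcium flux over 180 s after compound addition flagged agonists; a further 180 s read after EC20 dopamine flagged potentiators.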

[27] = molecular target: D(1A) dopamine receptor (Homo sapiens) (UniProt P21728); test: HTS Assay for Allosteric Agonists of the Human D1 Dopamine Receptor: Primary Screen for Potentiators (AID 488982); also: 0% is about no effect
In short: as §1

[28] = molecular target: D(1A) dopamine receptor (Homo sapiens) (UniProt P21728); test: HTS Assay for Allosteric Agonists of the Human D1 Dopamine Receptor: Primary Screen for Antagonists (AID 488983);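 also: calcium flux response to an EC80 dopamine challenge measured with no-wash dye; % is scaled to controls: 0 for no effect and ±100 for the full control effect; nearly all actives have a fitted effect of over 65% in size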
In short: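 Calcium flux readout, no-wash dye, inducible HEK293 T-REx D1 line (force-coupled). Compound added after 10 s baseline, 180 s kinetic read; then dopamine at EC80, further 180 s read.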

[29] = Validation screen for small molecules that induce genotoxicity in human embryonic kidney (HEK293T) cells expressing luciferase-tagged ELG1 (AID 493106); also: 0% is about no effect
In short: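 qHTS format; 2,000 HEK293T ELG1-luc cells/well; 23 nL compound via pin tool; 16 hr, 37 °C/5% CO2; ONE-Glo, 30 min RT; luminescence read.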

[30] = molecular target: ATPase family AAA domain-containing protein 5 (Homo sapiens) (UniProt Q96QE3); test: Validation screen for small molecules that inhibit ELG1-dependent DNA repair in human embryonic kidney (HEK293T) cells expressing luciferase-tagged ELG1 (AID 493107);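 also: cells co-treated with the DNA-damaging agent 5-fluorouridine alongside compound; % is scaled to controls: 0 for no effect and ±100 for the full control effect; inhibitors lower the ELG1-luciferase luminescence signal; nearly all actives have a fitted effect of over 70% in size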
In short: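 ELG1-luciferase HEK293T reporter; 5-fluorouridine + compound/DMSO, 16 hr, 37 °C, 5% CO2; ONE-Glo 30 min RT; luminescence read, qHTS format.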

[31] = Nrf2 qHTS screen for inhibitors: Validation (AID 493153; active = well fitted inhibition curve with a large enough effect in the main read-out, with a control signal flat, not every such curve was filed as active; as to activity change, negative = inhibition: % of control where 0% means no effect); conditions: viability change: measured here: cytotoxicity max response
In short: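 Concentration-response test in A549 ARE_Fluc reporter cells (5% FBS OPTI-MEM), compound exposure 18-24 h at 37°C, 5% CO2. Cell viability measured first by CellTiter-Fluor fluorescence; ARE-driven luciferase luminescence then measured as Nrf2 activity.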

[32] = qHTS for Inhibitors of Cell Surface uPA Generation: Validation Assay (AID 493164);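 also: RAW 264.7 macrophage cells exposed to compound for 18 h; 0% is about no effect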
In short: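 Compounds are titrated over seven points (2.45 nM–38.3 uM final) onto pre-plated RAW 264.7 cells and incubated for 18 h. Retained intracellular ATP, measured with ATP-Lite, indicates blocked lethal factor entry.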

Sequence of D(1A) dopamine receptor (Homo sapiens) (P21728 whole entry, looked up): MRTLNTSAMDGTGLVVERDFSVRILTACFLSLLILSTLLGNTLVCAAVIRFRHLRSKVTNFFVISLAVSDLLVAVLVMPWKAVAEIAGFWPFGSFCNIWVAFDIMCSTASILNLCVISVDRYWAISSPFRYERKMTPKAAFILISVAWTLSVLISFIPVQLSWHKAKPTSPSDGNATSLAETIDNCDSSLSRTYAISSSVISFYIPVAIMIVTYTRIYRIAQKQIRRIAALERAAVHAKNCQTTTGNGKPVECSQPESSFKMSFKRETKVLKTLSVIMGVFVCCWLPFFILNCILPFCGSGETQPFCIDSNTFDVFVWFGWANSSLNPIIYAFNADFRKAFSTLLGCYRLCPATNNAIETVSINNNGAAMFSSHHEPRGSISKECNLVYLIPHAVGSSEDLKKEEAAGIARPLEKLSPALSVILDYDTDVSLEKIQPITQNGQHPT
Sequence of Glucocorticoid receptor (Homo sapiens) (P04150 whole entry, looked up, the tested form may be a part): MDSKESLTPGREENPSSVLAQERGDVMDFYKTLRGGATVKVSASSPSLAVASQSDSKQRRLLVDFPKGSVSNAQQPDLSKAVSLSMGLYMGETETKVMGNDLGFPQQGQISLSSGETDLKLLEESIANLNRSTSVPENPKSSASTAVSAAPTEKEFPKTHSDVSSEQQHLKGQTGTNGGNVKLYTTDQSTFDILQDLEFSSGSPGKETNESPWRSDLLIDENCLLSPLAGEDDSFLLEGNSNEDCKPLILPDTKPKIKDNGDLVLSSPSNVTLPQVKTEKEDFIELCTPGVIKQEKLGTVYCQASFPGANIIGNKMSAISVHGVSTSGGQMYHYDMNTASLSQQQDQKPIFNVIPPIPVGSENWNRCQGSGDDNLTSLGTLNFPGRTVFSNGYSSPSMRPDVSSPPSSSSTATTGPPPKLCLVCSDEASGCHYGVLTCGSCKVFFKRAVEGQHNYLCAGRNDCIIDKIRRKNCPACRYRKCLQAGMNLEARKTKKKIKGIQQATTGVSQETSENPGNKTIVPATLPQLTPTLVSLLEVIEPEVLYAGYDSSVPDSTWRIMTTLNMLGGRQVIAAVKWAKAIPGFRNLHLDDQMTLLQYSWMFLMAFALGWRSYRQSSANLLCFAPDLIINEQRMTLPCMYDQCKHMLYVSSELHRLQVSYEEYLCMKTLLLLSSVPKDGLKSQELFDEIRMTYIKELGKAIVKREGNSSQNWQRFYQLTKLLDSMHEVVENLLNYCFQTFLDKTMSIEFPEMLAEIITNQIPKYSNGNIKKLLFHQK
Sequence of Beta-2 adrenergic receptor (Homo sapiens) (P07550 whole entry, looked up): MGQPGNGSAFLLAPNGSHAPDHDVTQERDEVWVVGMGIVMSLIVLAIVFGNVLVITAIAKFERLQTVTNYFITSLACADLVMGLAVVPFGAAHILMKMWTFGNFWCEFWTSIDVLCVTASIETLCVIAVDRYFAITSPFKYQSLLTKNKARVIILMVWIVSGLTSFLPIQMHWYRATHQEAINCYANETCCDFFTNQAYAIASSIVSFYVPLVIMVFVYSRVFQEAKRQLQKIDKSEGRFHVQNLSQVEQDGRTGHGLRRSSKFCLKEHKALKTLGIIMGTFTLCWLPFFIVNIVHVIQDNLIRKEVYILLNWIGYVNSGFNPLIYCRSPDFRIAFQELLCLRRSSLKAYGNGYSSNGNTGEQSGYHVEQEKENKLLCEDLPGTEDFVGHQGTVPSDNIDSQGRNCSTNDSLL
Sequence of DNA polymerase III PolC-type (Bacillus subtilis (strain 168)) (P13267 whole entry, looked up): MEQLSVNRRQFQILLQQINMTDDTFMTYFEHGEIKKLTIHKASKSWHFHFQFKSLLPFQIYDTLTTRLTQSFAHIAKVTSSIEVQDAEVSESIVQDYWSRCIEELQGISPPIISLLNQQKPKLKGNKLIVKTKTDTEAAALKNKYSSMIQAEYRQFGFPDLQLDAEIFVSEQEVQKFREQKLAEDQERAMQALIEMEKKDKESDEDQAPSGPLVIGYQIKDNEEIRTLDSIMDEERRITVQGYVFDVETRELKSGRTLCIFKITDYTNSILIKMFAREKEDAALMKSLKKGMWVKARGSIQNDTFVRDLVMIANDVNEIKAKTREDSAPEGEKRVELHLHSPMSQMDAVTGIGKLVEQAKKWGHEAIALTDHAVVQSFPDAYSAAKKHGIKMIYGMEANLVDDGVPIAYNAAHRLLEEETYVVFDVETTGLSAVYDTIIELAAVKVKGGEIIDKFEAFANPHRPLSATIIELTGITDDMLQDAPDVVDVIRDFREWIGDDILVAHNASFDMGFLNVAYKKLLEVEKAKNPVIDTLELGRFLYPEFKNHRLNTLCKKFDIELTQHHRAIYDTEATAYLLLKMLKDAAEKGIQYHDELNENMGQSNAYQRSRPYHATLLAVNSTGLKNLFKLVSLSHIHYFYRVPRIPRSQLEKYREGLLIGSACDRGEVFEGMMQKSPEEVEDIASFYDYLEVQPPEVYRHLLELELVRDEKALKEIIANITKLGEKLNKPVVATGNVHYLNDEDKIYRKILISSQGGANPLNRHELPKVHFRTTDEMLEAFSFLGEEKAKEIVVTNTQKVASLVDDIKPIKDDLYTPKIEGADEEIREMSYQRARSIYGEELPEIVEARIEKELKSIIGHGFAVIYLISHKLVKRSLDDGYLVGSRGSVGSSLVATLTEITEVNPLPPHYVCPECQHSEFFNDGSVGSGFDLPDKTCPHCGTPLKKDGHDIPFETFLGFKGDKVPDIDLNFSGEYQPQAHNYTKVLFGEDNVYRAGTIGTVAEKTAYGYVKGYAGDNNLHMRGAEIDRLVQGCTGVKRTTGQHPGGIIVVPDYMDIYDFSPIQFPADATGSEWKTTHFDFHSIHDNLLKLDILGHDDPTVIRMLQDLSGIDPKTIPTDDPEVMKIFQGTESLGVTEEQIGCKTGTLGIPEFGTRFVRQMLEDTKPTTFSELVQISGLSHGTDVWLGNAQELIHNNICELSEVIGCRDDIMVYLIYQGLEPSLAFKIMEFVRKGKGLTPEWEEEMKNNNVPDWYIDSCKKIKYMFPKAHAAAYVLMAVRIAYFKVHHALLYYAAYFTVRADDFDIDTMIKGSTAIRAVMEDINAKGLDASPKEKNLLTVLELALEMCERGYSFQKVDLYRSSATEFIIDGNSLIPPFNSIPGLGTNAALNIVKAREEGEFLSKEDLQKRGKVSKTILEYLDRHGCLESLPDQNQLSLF
Sequence of Tumor susceptibility gene 101 protein (Homo sapiens) (Q99816 whole entry, looked up, the tested form may be a part): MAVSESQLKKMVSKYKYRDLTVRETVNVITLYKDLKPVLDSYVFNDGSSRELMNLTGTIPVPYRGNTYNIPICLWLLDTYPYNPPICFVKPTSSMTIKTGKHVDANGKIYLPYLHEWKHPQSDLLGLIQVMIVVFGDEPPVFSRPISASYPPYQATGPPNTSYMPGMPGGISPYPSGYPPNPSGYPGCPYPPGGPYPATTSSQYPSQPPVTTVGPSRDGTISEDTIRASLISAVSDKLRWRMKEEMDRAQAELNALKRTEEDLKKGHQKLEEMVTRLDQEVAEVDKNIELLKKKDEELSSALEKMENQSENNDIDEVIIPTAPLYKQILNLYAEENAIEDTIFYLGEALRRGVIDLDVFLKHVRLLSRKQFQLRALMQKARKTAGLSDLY
Sequence of Methanococcus maripaludis chaperonin (MmCpn) (Q6LX38 1-543): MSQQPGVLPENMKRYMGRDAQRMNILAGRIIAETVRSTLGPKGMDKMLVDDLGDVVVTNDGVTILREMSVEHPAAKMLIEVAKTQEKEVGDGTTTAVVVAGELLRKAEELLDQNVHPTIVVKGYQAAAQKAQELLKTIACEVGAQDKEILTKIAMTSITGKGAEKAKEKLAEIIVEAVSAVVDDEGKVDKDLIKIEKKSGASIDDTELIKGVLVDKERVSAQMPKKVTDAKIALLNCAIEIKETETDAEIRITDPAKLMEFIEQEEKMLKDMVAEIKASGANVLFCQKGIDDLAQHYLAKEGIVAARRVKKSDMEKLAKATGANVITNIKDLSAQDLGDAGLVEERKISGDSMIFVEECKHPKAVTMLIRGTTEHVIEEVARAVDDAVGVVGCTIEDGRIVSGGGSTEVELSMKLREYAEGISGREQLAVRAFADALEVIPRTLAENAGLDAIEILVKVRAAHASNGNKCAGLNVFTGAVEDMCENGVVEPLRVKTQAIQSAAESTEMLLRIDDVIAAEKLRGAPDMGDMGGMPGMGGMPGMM
Sequence of Guanine nucleotide-binding protein G(i) subunit alpha-1 (Homo sapiens) (P63096 whole entry, looked up): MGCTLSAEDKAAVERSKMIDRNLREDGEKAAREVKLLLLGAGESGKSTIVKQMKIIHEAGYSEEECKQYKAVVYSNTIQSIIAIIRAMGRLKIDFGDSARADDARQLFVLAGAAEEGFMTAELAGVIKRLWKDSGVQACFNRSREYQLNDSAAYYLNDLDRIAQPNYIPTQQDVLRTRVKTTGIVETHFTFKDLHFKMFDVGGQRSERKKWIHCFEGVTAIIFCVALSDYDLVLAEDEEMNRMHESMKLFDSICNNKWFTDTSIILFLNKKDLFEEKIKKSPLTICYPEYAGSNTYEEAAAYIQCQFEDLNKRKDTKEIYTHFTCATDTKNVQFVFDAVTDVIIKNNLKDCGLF
Sequence of Cytochrome P450 1A2 (Homo sapiens) (P05177 whole entry, looked up): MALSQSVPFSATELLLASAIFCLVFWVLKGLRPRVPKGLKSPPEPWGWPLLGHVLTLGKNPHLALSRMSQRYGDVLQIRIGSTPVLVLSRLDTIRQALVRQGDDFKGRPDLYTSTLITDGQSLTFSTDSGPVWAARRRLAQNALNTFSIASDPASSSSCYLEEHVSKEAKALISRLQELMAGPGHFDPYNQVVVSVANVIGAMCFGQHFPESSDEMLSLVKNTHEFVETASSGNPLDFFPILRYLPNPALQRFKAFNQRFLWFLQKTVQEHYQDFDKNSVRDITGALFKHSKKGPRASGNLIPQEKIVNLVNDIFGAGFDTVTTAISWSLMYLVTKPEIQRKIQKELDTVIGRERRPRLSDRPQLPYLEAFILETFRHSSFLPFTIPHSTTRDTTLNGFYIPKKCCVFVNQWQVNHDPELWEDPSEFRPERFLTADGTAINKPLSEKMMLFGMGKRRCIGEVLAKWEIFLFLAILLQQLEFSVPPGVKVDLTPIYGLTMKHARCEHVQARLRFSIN

CC[N+](CC)(CC)CC
inactive: activity change, negative = inhibition [1] -0.239% | Potency [2] | activity change, negative = inhibition [3] -10.5% | Potency [4] > 46 µM | Potency [5] > 46 µM | Potency [6] | Potency [7] | outcome [8] | Potency [9] | Potency [10] | Potency [11] | outcome [12] | outcome [13] | outcome [14] | outcome [15] | outcome [16] | Potency [17] | Potency [18] | Potency [19] | outcome [20] | outcome [21] | outcome [22] | outcome [23] | Potency [24] | outcome [25] | outcome [26] | outcome [27] | outcome [28] | Potency [29] | Potency [30] | outcome [31] | outcome [32]
-5.41%: viability change [31]
